# Screening data: PubChem, National Center for Advancing Translational Sciences (NCATS)
# Pf Dd2 growth – qHTS Primary assay for Inhibitors of Plasmodium falciparum Dd2 growth in vitro | 4.3% of 120,000 active | P. falciparum Dd2 growth, SYBR Green, 72 h | AID 1347417, 2020 | Potency, µM (top dose mostly 28.9 µM), for the others: at the top dose activity, negative = inhibition, hits mostly inhibitors; active = well fitted inhibition curve with a large enough effect;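 also: plate controls were DMSO vehicle for no effect and reference drug for full effect; nearly all actives have a fitted effect of over 65% in size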
#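 Readout: SYBR Green fluorescence, 485 nm excitation, 535 nm emission, after ~16 h lysis at 37C. Before that, Dd2-infected red cells (2.5% hematocrit) grew 72 h with compound, 29 uM top final concentration.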
# * = called active by the depositor; i = inactive; [ ] = dose if it differs, or a comment. Shown is part of a subset that was picked to be rich in hits. Potency is read from the fitted curve at half-maximal effect.
SMILES,Pf Dd2 growth
Cc1ccc(C2Cn3cnc(C(=O)N4CCC(C(=O)NCc5ccc(F)cc5)CC4)c3CO2)cc1 (stereo not drawn),i
CCN1CCN(C(=O)Cn2c(-c3cccs3)cc3ccccc32)CC1,-21%
CCc1ccc(C2=CC(c3cccc(OC)c3OC)n3c(nc4ccccc43)N2)cc1 (stereo not drawn),8.9µM*
CCOC(=O)c1noc2ncn(CC(=O)Nc3ccc(C)c(F)c3)c(=O)c12,19%
CCOCCCNc1ncnc2c1cnn2-c1ccc(C)c(C)c1,i
COC[C@@H]1CN(C(=O)Cn2cccn2)C[C@H]1c1ccncc1,i
Cn1nc(C2CCCC2)cc1[C@H]1CN2CC[C@H]1C[C@@H]2CNS(=O)(=O)c1ccccc1,i
CCOC(=O)c1cc(-c2ccc(C)cc2)n(CCCC(=O)Nc2cc(C)ccc2C)c1,11µM*
NS(=O)(=O)c1ccc(-n2nc(-c3ccncc3)nc2C2CCOC2)cc1 (stereo not drawn),5%
Cc1cc(F)ccc1NC(=O)CCn1nc(C)c(S(=O)(=O)N2CCCCC2)c1C,i
O=C(c1ccoc1)N1CCC(N2C(=O)C3(CCCCC3)C2c2ccncc2)CC1 (stereo not drawn),-17%
CC1CCC(NC(=O)c2cc3c(Cl)nc4ccccc4c3s2)CC1 (stereo not drawn),27%
CCC(=O)N1CCN(c2nc3c(s2)CC(C(=O)NCc2cccc(OC)c2)CC3)CC1 (stereo not drawn),-4%
CC(C)N[C@H]1C[C@@H](Cc2cc(CO)on2)C1(C)C,-16%[44.1 µM]
Cc1ncsc1CN1CCCCCCNC(=O)[C@@H]2CCC[C@@H]21,-2%
COc1ccc(C(CC(=O)Nc2ncccc2C)N2Cc3ccccc3C2=O)cc1OC (stereo not drawn),1%
COc1cccc([S+](=O)([O-])N2CCc3nc(C4CC4)nc(-c4ccc(Cl)cc4)c3C2)c1,-20%
Cc1cc(C)n(Cc2ccc(C(=O)NCC3Cn4cccc4CN3Cc3ccccc3)o2)n1 (stereo not drawn),5µM*
COCC(=O)NC1CCC12CCN(C(=O)COC)CC2 (stereo not drawn),10%
Cc1ccc(-n2ncc(C(=O)Nc3ccc4c(c3)OCCO4)c2C2CCN(C(=O)OC(C)(C)C)CC2)cc1,-8%
O=C(COCc1ccccc1)N1CC[C@H]2COC(=O)N2c2cc(F)ccc2C1,-12%[44.1 µM]
COc1cccc(C(=O)N2CC(c3nnc(-c4ccncc4)o3)C3(CCOCC3)C2)c1 (stereo not drawn),-13%
O=C(Cc1ccccc1)NCCc1csc2nc(-c3ccc(Cl)cc3)nn12,15%
COc1cc2c(cc1OC)C(CNC(=O)c1ccccc1)N(C(=O)Nc1cccc(F)c1)CC2 (stereo not drawn),-11%
CCCCN(Cc1cccnc1)C(=O)c1cnc(-c2ccc(C)cc2)[nH]c1=O,-21%
SMILES,Pf Dd2 growth
COc1cccc(-c2cc(C(=O)Nc3cc(Cl)ccc3O)on2)c1,1µM*
CS(=O)(=O)N1C[C@H]2CCN(Cc3ccc[nH]3)C[C@H]21,-15%
CN(Cc1ccccc1)Cc1nnc2cc(-c3nc(-c4ccccc4)no3)ccn12,i
COc1cccc(CN2C[C@@H](CO)[C@H](c3nc(C)no3)C2)c1OC,i
Cc1cn2nc(C(=O)NCCCc3ccccc3)cc2c(=O)[nH]1,7.9µM*
O=C(O)C1CC2(CCN(C(=O)CCc3ccncc3)CC2)CN1 (stereo not drawn),4%
Cc1ccc(N2CC(C)N(C(=O)c3cccc(OC(F)F)c3)CC2=O)cc1 (stereo not drawn),-3%
COC[C@@H]1[C@H](NC(=O)c2cc(-c3ccccc3OC)n[nH]2)[C@@H]2CCO[C@H]12,-10%
CC(=O)N1CCC2(CC1)C(=NC1CCCC1)NC(=O)N2c1cc(F)cc(F)c1,-9%
CC(C)NC(=O)CN1CN(c2ccccc2)C2(CCN(C(=O)NCc3ccccc3)CC2)C1=O,i
O=C(Nc1ccc2nc(SCCOc3ccccc3)sc2c1)c1cccs1,3.2µM*
Cc1ccc(C(=O)N[C@@H](Cc2ccccc2)C(N)=O)cc1N1CCNC1=O,-25%
CC(C)(C)CC(=O)Nc1ccc([C@@H](O)[C@H]2COCC(=O)N2Cc2ccccn2)cc1,-6%[44.1 µM]
Cc1ccc(C)c(CN2C(=O)c3ccccc3S(=O)c3ccc(C(=O)NCc4ccccc4Cl)cc32)c1 (stereo not drawn),-7%
COc1ccc(-c2cnc3[nH]cc(CC(N)=O)c3c2)cc1OC,0.63µM*
COc1cccc(CNC(=O)CCS(=O)(=O)c2cc3c4c(c2)CCN4C(=O)CC3)c1,6%
Cc1ccc(NC(=O)C2CCCN(c3ncnc4c3nc3n4CCCCC3)C2)cc1F (stereo not drawn),23%
CN1CC(=O)N(C2CCCC2)Cc2c(NCc3cccc(F)c3)ncnc21,-16%
COc1ccc(NC(=O)c2nnn(-c3ccc(C(C)C)cc3)c2C)c(OC)c1,i
COc1cccc(C(=O)N2CCCC(c3nn[nH]n3)C2)c1 (stereo not drawn),40%
COc1ccc(-c2nc(N3CCOCC3)cc3c2CN(Cc2cnn(C)c2)C3=O)cn1,-25%[44.1 µM]
COc1ccc(S(=O)(=O)N2CCN(CC3(O)CCNC3)CC2)cc1 (stereo not drawn),-7%
CN(C)C(=O)CN1CCCC(N2CCN(c3cccc(C(F)(F)F)c3)CC2)C1 (stereo not drawn),-9%
Cc1cccc(C(=O)Nc2ccc(OCc3cc(=O)n4c5c(sc4n3)CCCC5)cc2)c1,17%
CS(=O)(=O)c1ccc(CN2CCOC[C@H]2c2ncc(-c3ccc(Cl)s3)[nH]2)cc1,i
SMILES,Pf Dd2 growth
Cc1ccc(C(=O)NC[C@H]2O[C@@H](CC(=O)N3CCN(c4ccccn4)CC3)[C@H](O)[C@@H]2O)cc1,-21%
CC(C)C(=O)N1CCN(C(=O)N2CC3CC(C2)[C@H]2CCCC(=O)N2C3)CC1 (stereo partly drawn),1%
CCOC(=O)c1ccccc1NC(=O)c1cnn(-c2ccc(OC)cc2)c1C1CCN(C(=O)OC(C)(C)C)CC1,59%
CC(=O)Nc1ccc(NC(=O)c2ccc3c(c2)N(Cc2cccc(Cl)c2)C(=O)c2ccccc2S3(=O)=O)cc1,-25%
Cc1cccc(NC(=O)Cn2nnc(C(=O)Nc3ccccc3Br)c2N)c1C,i
Cc1cccc2nc(-c3ccccn3)c(Nc3ccccc3)n12,7.1µM*
CN1C(=O)C(c2ccccc2)CC12CCN(C(=O)c1cccc(O)c1)CC2 (stereo not drawn),-18%
CS(=O)(=O)N1CCCN(C(=O)c2ccsc2)CCNC(=O)CC1c1ccccc1 (stereo not drawn),3%
COc1ccc(CN2Cc3[nH]cnc3C[C@H]2C(=O)N(C)Cc2ccccc2)c2ccccc12,5.6µM*
OC1(CN2CCCN(c3nc4ccccc4s3)CC2)CNCCOC1 (stereo not drawn),8.9µM*
COC[C@@H]1CN(Cc2cccc(OC)n2)C[C@H]1C(N)=O,-19%
Cc1nn(Cc2ccccc2)c(C)c1[C@@H]1C=C[C@@H](NC(=O)CCC(=O)O)C1,-8%[44.1 µM]
CN(C)c1ccc(CN(CC2CCCO2)C(=O)c2ccc(Br)cc2)cc1 (stereo not drawn),-22%
COc1cccc([C@@H]2Nc3ccc(C(=O)O)cc3[C@@H]3C=CC[C@@H]32)c1OC,2%
CCc1ccc(OCCCSc2nc(-c3ccc(C(C)(C)C)cc3)nc3cc(=O)[nH]n23)cc1,11µM*
